Here are results for 40 sequences from the OligoGym collection.
Also: reference of the scale not given here.

One assay has as its target AKR1C4. Briefly: pooled miR-30 sensor sort-seq; sequence = guide strand. The note with it: shRNA.
For TATCCTCTGATGTCAACTGGAA, the sensor-assay potency score (higher = more potent) is -0.803. Same read-out and setting: in the case of TTGCTAAGGCACAAAGAACTGG it was -0.934.

In the case of AATCCATGACAACATATCGATA, the sensor-assay potency score (higher = more potent) is -1.75. Same read-out and setting: in the case of ATATCCTCTGATGTCAACTGGA it was -0.353; in that of TAGAACTTTCATATCCTCTGAT, 0.539; in that of TTGGTGACCTCTACAGCTCTGT, 0.122. TTTGGTGACCTCTACAGCTCTG came in with a sensor-assay potency score (higher = more potent) of 0.239.

For the sequence TGGATAATCAGGATGGTCCATA, the sensor-assay potency score (higher = more potent) was -1.08.

As for TTTCATATCCTCTGATGTCAAC, the sensor-assay potency score (higher = more potent) is -1.3. Still for that read-out and setting: in the case of TTATTGTATAAATAAGCAGAAT it was -1.48.

TTTGTTTGTGTTTCTTTGCTAA: the sensor-assay potency score (higher = more potent) stood at 0.179. Still for that read-out and setting: in the case of TTCAGTGAGCTTTCCAAGGCTG it was 0.323; in that of TAGACCATCTAGAACTTTCATA, -0.398.

For ATCATTTAGCTCTACACGCTGA, the sensor-assay potency score (higher = more potent) was -0.425. Still for that read-out and setting: in the case of TTGGTAGTGGCGTCTCACCTGG it was -0.771; in that of TACTTTTCCATTTTCATCTTTT, -0.351; in that of TTGTGTTTCTTTGCTAAGGCAC, -0.225.

For TTCTGTTTAGACCATCTAGAAC, the sensor-assay potency score (higher = more potent) is -1.64. Same read-out and setting: next, TAAGGATGACATTCTACCTGGT: 0.727; AACATATCGATAATTTCTGTTT: -1.09.

For TTGTTTGTGTTTCTTTGCTAAG, the sensor-assay potency score (higher = more potent) is -1.47. On to AAAACCTGGATGTTCTCTCTGA, for which the sensor-assay potency score (higher = more potent) stood at 0.359.

A further assay concerns the target AKT3. The assay is described as above. As to conditions: shRNA.
Turning to TTGTAGAAAGGTAACCTCCCAC, the sensor-assay potency score (higher = more potent) was -0.166.

Take TTATCTTCTAACACCTCTGGTG: the sensor-assay potency score (higher = more potent) is -0.243. On the same count and under the same terms, next, TTATCATATACATCTTGCCAGT: -1.09. The same measure, in the same setting: in the case of TATCTTCTAACACCTCTGGTGC it was -0.701; in that of TTATTGTAATAGTCTGAGCTGT, -0.326; in that of TATTGTAATAGTCTGAGCTGTA, 0.29. As to TTTATCATATACATCTTGCCAG, the sensor-assay potency score (higher = more potent) is 0.12. The same measure, in the same setting: next, TATAACAGTAGTCCACTGGAGA: -0.667; TAGTCTGAGCTGTAAATTCTTC: -1.06; TTGTCTTTCTTTTATGATGGGT: -0.0312. Still for that read-out and setting: in the case of TTTAAAAGGAGGTACAAGCTTT it was -0.528; in that of TAGTCCACTGGAGACATCTGAT, -0.68.

In a further assay the target is ALAD. The assay is described as above. The note with it: shRNA.
With TACCACCTGACATCCTGCCTTG, the sensor-assay potency score (higher = more potent) was -0.254. Same read-out and setting: in the case of ACATCCGTGACAAAGATGGGGT it was 0.0537; in that of ATGATGTCAGCACCTGCTCTGC, -1.4. As for TATGTCATCAGGAACATCCGTG, the sensor-assay potency score (higher = more potent) was 0.268.

Consider TGATGATGATGTCAGCACCTGC, for which the sensor-assay potency score (higher = more potent) was -1.54. On the same count and under the same terms, next, TGATAGGCTGTATGTCATCAGG: -1.65.
